# Screens deposited in PubChem by National Center for Advancing Translational Sciences (NCATS).
# D2 PAM-1 – positive allosteric modulators of human D2 dopamine receptor; P14416; HEK293 T-REx D2, calcium flux, EC20 dopamine potentiation; potentiation, % at 10 µM; 340,000 tested, 0.34% active; AID 485347;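 active means potentiation over 3 SD above the plate norm, cut at about 30% in these data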
# Target sequence (P14416 whole entry, looked up): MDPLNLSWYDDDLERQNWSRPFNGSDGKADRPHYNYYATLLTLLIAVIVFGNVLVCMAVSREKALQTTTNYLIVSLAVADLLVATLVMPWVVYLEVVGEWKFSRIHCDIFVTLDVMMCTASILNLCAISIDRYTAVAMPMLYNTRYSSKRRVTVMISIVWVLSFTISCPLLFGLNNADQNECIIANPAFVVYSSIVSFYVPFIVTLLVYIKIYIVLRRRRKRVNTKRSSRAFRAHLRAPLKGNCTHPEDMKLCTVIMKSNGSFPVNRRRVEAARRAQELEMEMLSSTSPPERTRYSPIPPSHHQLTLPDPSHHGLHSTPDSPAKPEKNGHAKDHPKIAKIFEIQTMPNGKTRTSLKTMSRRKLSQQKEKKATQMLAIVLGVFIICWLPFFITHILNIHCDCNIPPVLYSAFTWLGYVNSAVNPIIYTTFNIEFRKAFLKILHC
#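 Tetracycline-induced HEK293 T-REx cells force-coupled to calcium signalling expressed D2; compounds were pin-added after a 10 s baseline, read kinetically 180 s, then an EC20 dopamine challenge followed with a further 180 s calcium read.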
# D2 ag-1 – D2 dopamine receptor (human) agonism; AID 485358; P14416; HEK293 T-REx D2 cells, calcium flux agonist mode; activation, % at 2 µM; 340,000 tested, 0.53% active;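 active means activation over 3 SD above normal in the single-dose calcium agonist read, cut at about 30% in these data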
#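 HEK293 Trex D2 cells, tetracycline-induced, o/n 30 C 5% CO2; no-wash Ca dye, RT 30–90 min; 10-cycle baseline, 23 nl cpd added, kinetic Ca read 180 s; agonist hits = positive Ca response.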
# D2 ag-2 – activates the human D2 dopamine receptor; DiscoveRx PathHunter D2 beta-arrestin, luminescence, 90 min; 100% = 57 uM dopamine signal; 360,000 tested, 0.084% active; activation, % (concentration not given with the values); AID 624465; in the data active means activation above about 40%; inconclusive means between about 15% and that limit
#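 DiscoveRx PathHunter D2 beta-arrestin cells (2,100/well) attached overnight, then compound-stimulated 90 min at 37 C in HBSS/10 mM HEPES/0.1% Tween-20 buffer; beta-galactosidase complementation read by luminescence after 1 h at ambient temperature. Dopamine 57 uM final (EC100) as control.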
# D2 PAM-2 – potentiates the human D2 dopamine receptor allosterically; P14416; DiscoveRx D2 beta-arrestin cells, luminescence, 90 min; 100% = 57 uM dopamine signal; AID 624464; potentiation, % (concentration not given with the values); 360,000 tested, 0.23% active; in the data active means potentiation above about 50%; inconclusive means mostly about 30% to 49%
#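 PathHunter beta-arrestin assay in DiscoveRx D2 cells. Compounds were added with an EC20 of dopamine (50 nM final) for 90 min at 37 deg C. Luminescence was read 1 h after detection reagent, with 57 uM dopamine as the EC100 control.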
# D2 antagonist – D2 dopamine receptor (human) antagonism; P14416; HEK293 TREx D2 cells, calcium flux, dopamine EC80; inhibition, % at 10 µM; 340,000 tested, 2% active; AID 485344; in the data active means inhibition above about 30%; inactive means below that, where a call was filed
#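 Read-out: kinetic calcium fluorescence (1 cycle/s) in inducible HEK293 T-REx D2 cells after an EC80 dopamine addition that followed 180 s compound preincubation. Loss of the dopamine response indicates antagonism.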
# Numbers stand for hits; . = inactive; ? = inconclusive; / = not tested or not shown. In the library only some 2.4% were active in any assay of this set; here they are far more common.
SMILES,D2 PAM-1,D2 ag-1,D2 ag-2,D2 PAM-2,D2 antagonist
CCOC(=O)c1c(C)n(-c2ccccc2)c2ccc(OC(=O)c3cccc(Cl)c3)cc12,.,.,/,/,/
C=CCN(c1ccccc1)S(=O)(=O)c1cccc(C(=O)NCC(c2ccc(OC)cc2)N2CCCCC2)c1 (stereo not drawn),.,.,.,.,55
CCOC(=O)c1c(C)[nH]c(N=Nc2cccc(C)c2)c1C,.,.,.,.,33
COc1cccc(C2/C(=C(\O)c3ccc4c(c3)OCCO4)C(=O)C(=O)N2Cc2cccnc2)c1 (stereo not drawn),.,.,.,.,30.9
COC(=O)C1CCN(S(C)(=O)=O)CC1,42.2,.,.,.,.
O=C(CN1C(=O)CC(c2ccccc2)=Nc2ccccc21)Nc1ccc(Br)cc1,.,.,/,/,/
Cc1ccccc1CNC(=O)c1ccc2nc(SCc3ccc(F)cc3)n(C)c2c1,.,.,/,/,/
COc1ccc(C(CNC(=O)c2cccc(S(=O)(=O)N3CCCC(C)C3)c2)N(C)C)cc1 (stereo not drawn),.,.,.,.,76
COC(=O)c1ccc(CSc2c(C(C)C)cnc3c2c(=O)n(C)c(=O)n3C)cc1,.,.,/,/,/
Cc1cccc(C)c1OCC(O)CN1CCc2ccccc2C1 (stereo not drawn),/,/,.,.,/
CC(=O)c1cccc(N2C(=NC(=O)CCc3ccccc3)SC3CS(=O)(=O)CC32)c1 (stereo not drawn),.,.,.,.,32
C/C(=N\NC(=O)c1ccc(C)cc1C)c1ccc(-n2ccnc2)cc1,.,.,.,.,.
Cc1ccc(SCc2nc(-c3ccc(C(=O)NCc4ccccc4Cl)cc3)oc2C)cc1,.,.,/,/,/
CCC(=O)Nc1nnc(/C=C/c2ccc(OC)cc2)s1,.,.,.,.,35.4
CCN1C(=O)/C(=C\C=C\c2ccccc2[N+](=O)[O-])SC1=S,.,.,.,.,.
CC(C)C1Nc2ccc(S(N)(=O)=O)cc2C2C=CCC21 (stereo not drawn),.,.,.,51.6,.
Cc1ccc(S(=O)(=O)C2(C(=O)NC3CCCC3)CC2)cc1,35.1,.,.,.,.
CCOC(=O)c1c(S(=O)(=O)N2CCC(C(=O)N3CCN(c4cccc(C)c4C)CC3)CC2)c(C)n(C)c1C,.,.,/,/,/
Cc1ccc(C(=O)N2CCc3cc(CNC(=O)c4ccccc4F)ccc32)cc1,.,.,/,/,/
CCN(CC)CCNC(=O)c1ccc(NC(=O)COc2ccc3c(c2)CCC3)cc1,.,.,.,.,32
COc1ccc(-n2c(C)c(C(C)=O)c3cc(OC(C)=O)ccc32)cc1,.,.,.,.,.
CCCCCN1C(=O)/C(=C/c2c(N3CCc4ccccc4C3)nc3ccccn3c2=O)SC1=S,/,/,.,.,/
Cc1ccc(CSCCNC(=O)CSCc2ccc([N+](=O)[O-])cc2)cc1,.,.,.,.,31.7
COc1cccc(CNC(=O)c2cc(C)nc3c2c(C)nn3-c2cccc(F)c2)c1,.,.,/,/,/
CC(NC(=O)C1CCCN1C(=O)OC(C)(C)C)C(=O)OCc1ccccc1 (stereo not drawn),/,/,.,.,/
SMILES,D2 PAM-1,D2 ag-1,D2 ag-2,D2 PAM-2,D2 antagonist
CCC(=O)Nc1nc2ccc(NC(=O)c3cc(OC)c(OC)c(OC)c3)cc2s1,31,.,.,.,.
CCCN1CCC(N(CCc2ccccc2)Cc2ccccc2)CC1,.,.,.,.,39
CCCOc1ccc(C2c3c(-c4ccccc4O)n[nH]c3C(=O)N2CCc2ccccc2)cc1OCC (stereo not drawn),.,.,/,/,/
COc1ccc(CN2CCN(C(=O)c3cccs3)CC2)cc1,.,81,.,.,95
CCc1ccccc1NC(=O)Cn1c(=O)n(-c2ccc(C)c(C)c2)c(=O)c2oc3ccccc3c21,.,.,/,/,/
COC(=O)C1=C(C)NC2=C(C(=O)CC(C)(C)C2)C1c1ccccn1 (stereo not drawn),33,.,.,.,.
Cc1ccc(NC(=O)CN2CCCN(Cc3cc(C)ccc3C)S2(=O)=O)c(Cl)c1,.,.,/,/,/
CCCN(CCC)CCCNC(=O)C1CCN(c2nc3ccc(CC)cc3s2)CC1,.,.,/,/,/
Cc1nc(SCC(=O)Nc2ccc(F)cc2)c(C#N)c(C)c1CC(=O)c1ccc(Br)cc1,.,.,.,.,44
CN(CC(=O)Nc1cccc(F)c1)CC(=O)N1CCc2ccccc21,.,.,.,.,.
COCCNC(=O)Nc1cc(C(=O)NCc2ccc(C(C)C)cc2)ccc1N1CCCC1,.,.,/,/,/
O=C(C1CCN(S(=O)(=O)N2CCOCC2)CC1)N1CCc2ccccc21,.,.,.,.,36
CCc1cc(=O)oc2c(CN3CCN(C)CC3)c(O)c(Cl)cc12,34.9,.,.,.,.
CCC1Oc2ccccc2N(CC(=O)NCc2ccccc2)C1=O (stereo not drawn),.,.,/,/,/
COc1ccc(COc2ccsc2C(=O)Nc2ccc(Cl)cc2)cc1,.,.,.,.,39.9
COC(=O)c1cccc(Nc2c(-c3ccc(OC)cc3)nc3nc[nH]n23)c1,.,.,/,/,/
Cc1cc2ccccc2n1CCNC(=O)COc1ccccc1,.,.,.,.,39
CSc1ccc(S(=O)(=O)N2CCC(C(=O)NCC3CCCO3)CC2)cc1 (stereo not drawn),32.6,.,.,.,.
COc1ccc(S(=O)(=O)N2CCCCCC2)cc1NC(=O)Cc1ccccc1,.,.,.,.,.
O=C(NCc1ccccc1)Nc1cccn(Cc2ccc(Cl)cc2)c1=O,.,.,.,.,.
COC(=O)c1[nH]c2ccc(Cl)cc2c1NC(=O)C1CC1,.,.,.,.,.
CN(C)S(=O)(=O)N(CC(=O)NCCSCc1ccccc1Cl)c1ccccc1,.,.,/,/,/
Cc1cc(NC(=O)CSc2nc(-c3ccco3)cc(C(F)(F)F)n2)n(-c2ccccc2)n1,.,.,.,.,.
CN(CC(=O)Nc1cccc(S(=O)(=O)N2CCCCC2)c1)Cc1ccc(F)cc1,.,.,.,.,32.0
Cc1nc2nc(SCC(=O)c3cccc([N+](=O)[O-])c3)[nH]c2cc1Br,.,.,.,.,38.3
SMILES,D2 PAM-1,D2 ag-1,D2 ag-2,D2 PAM-2,D2 antagonist
Nc1ccc(-c2ncc(-c3ccccc3)o2)cc1,.,.,.,.,.
COc1ccc(/C=N/Nc2nc(-c3cccc(S(=O)(=O)N4CCCC4)c3)cs2)cc1OC,.,.,.,.,.
CC1CCCN(CCCOc2ccccc2-c2ccccc2)C1 (stereo not drawn),.,.,.,.,73
O=C(COCc1cc(-c2ccc3c(c2)OCO3)on1)N1CCCCC1,.,.,.,.,78
O=S(=O)(NCC1CCN(Cc2ccccc2)CC1)c1ccccc1C(F)(F)F,.,.,.,.,53.9
COc1ccccc1C=Cc1ccnc2ccccc12,/,/,.,.,/
c1ccc(-c2ncnc3nc4n(c23)CCC4)cc1,.,.,.,.,34
O=S(=O)(NCc1ccccc1)c1ccc(S(=O)(=O)N2CCCCC2)cc1,.,.,.,.,.
COc1cc(C(C(=O)NC2CCCC2)N(C(=O)c2snc(C(N)=O)c2N)C2CCCC2)cc(OC)c1OC (stereo not drawn),.,.,.,.,32
Cc1cc(C)n(C(=O)c2ccc(NC(=O)CC(C)C)cc2)n1,.,.,.,.,33
